An excerpt weighted towards active compounds, which were near 1.2% of everything screened.
VDR inh: Inhibitors of the vitamin D receptor (VDR): qHTS; Vitamin D3 receptor (Homo sapiens), P11473; VDR-SRC2-3 peptide fluorescence polarization, 2 h; Potency, µM, for the others: max response, negative = inhibition, usual class: inhibitors; actives 0.93% (n = 400,000); AID 504847, 2011; further: on the % scale 0 is the no-effect control and ±100 the full control effect
Target sequence (P11473 whole entry, looked up): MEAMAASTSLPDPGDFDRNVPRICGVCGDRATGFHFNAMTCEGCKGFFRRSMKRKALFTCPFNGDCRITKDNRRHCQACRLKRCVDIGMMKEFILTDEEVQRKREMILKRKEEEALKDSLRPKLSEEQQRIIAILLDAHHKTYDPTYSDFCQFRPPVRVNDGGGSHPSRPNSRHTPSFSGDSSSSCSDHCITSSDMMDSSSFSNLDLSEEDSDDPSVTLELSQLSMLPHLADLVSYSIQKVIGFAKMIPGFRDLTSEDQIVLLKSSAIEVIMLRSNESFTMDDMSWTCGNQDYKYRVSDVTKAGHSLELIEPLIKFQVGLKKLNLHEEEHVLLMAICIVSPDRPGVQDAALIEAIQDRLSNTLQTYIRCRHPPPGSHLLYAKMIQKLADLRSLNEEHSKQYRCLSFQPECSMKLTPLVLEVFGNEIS
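Inhibition of the VDR/SRC2-3 peptide interaction is quantified by fluorescence polarization. Compounds (23 nl, pintool) incubate with the reagents for 2 hours at ambient room temperature.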
EPAC1 ag: qHTS for Agonist of cAMP-regulated guanine nucleotide exchange factor 3 (EPAC1): primary screen; AID 720707, 2013; actives 0.073% (n = 360,000); Potency, µM (highest dose often 154 µM), without a hit: top-dose activation, actives largely listed as activators; Rap guanine nucleotide exchange factor 3 (Homo sapiens), O95398; EPAC1 agonist qHTS, biochemical assay; response scale: 100% = response to 6.5 mM cAMP; further: nearly all actives have a fitted effect of over 60% in size
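Read-out is the fluorescence drop as BODIPY-GDP leaves Rap1B (480 nm excitation, 540 nm emission), recorded every 5 minutes over 30 minutes. Reactions held 100 nM EPAC1, 250 nM Rap1B–BODIPY-GDP and 50 uM GDP, with 6.5 mM cAMP setting full activation.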
EPAC1 antagonist: qHTS for Antagonist of cAMP-regulated guanine nucleotide exchange factor 3 (EPAC1): primary screen | EPAC1 GEF assay, Rap1b-BODIPY-GDP exchange fluorescence | actives 0.14% (n = 360,000) | Potency, µM (doses to about 115 µM), inactives show top-dose activity change, negative = inhibition, hits mostly inhibitors | AID 720709, 2013 | Rap guanine nucleotide exchange factor 3 (Homo sapiens), O95398;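 further: plate controls were vehicle for no effect and positive control for full effect; nearly all actives have a fitted effect of over 50% in size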
EPAC2 antag: qHTS for Antagonist of cAMP-regulated guanine nucleotide exchange factor 2 (EPAC2): primary screen; Rap guanine nucleotide exchange factor 4 (Homo sapiens), Q8WZA2; Potency, µM (top dose mostly 114 µM), for the others: at the top dose activity, negative = inhibition, hits mostly inhibitors; actives 0.18% (n = 360,000); EPAC2 GEF exchange of Rap1B-BODIPY-GDP, fluorescence; further: on the % scale 0 is the no-effect control and ±100 the full control effect; nearly all actives have a fitted effect of over 45% in size
EPAC2 ag: qHTS for Agonist of cAMP-regulated guanine nucleotide exchange factor 4 (EPAC2): primary screen. AID 720711, 2013. Potency, µM (titrated, usually from 154 µM), for the others: top-dose activation, usual class: activators. Rap guanine nucleotide exchange factor 4 (Homo sapiens), Q8WZA2. EPAC2 activation, biochemical qHTS; response scale: 100% = 6.5 mM cAMP response. actives 0.079% (n = 360,000); further: nearly all actives have a fitted effect of over 50% in size
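Readout is BODIPY fluorescence (480 nm excitation, 540 nm emission), which falls as labeled GDP is exchanged off Rap1B. EPAC2 at 100 nM acted on 250 nM RAP1B-BODIPY-GDP with 50 uM GDP present.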
USP1-UAF1 inh: Inhibitors of USP1/UAF1: Primary Screen | Ubiquitin carboxyl-terminal hydrolase 1 (Homo sapiens), O94782 | actives 0.23% (n = 390,000) | Potency, µM (top dose mostly 57.1 µM), without a hit: at the highest dose activity change, negative = inhibition, most hits filed as inhibitors | recombinant USP1/UAF1, Ub-Rhodamine cleavage fluorescence; further: on the % scale 0 is the no-effect control and ±100 the full control effect; nearly all actives have a fitted effect of over 60% in size
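USP1/UAF1 complex at 1 nM was preincubated with compound for 15 min at room temperature, then Ub-Rho substrate (150nM final) was added. Fluorescence (480/540 nm) was read kinetically, 6 reads every 60 seconds.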
Active calls of the source: *; u = inconclusive; x = no result shown; ! = a repeat was not active. The call rests on the fitted dose curve; in most records, active means well fitted curve in the direction sought with a large enough effect; inconclusive means small, poorly fitted or top-dose-only effect, or another doubt; inactive means no such curve, though single readings can be large; an effect the other way counts as inactive or inconclusive. Potency means the concentration at half of the fitted maximal effect.

SMILES	VDR inh	EPAC1 ag	EPAC1 antagonist	EPAC2 antag	EPAC2 ag	USP1-UAF1 inh
CN(C)S(=O)(=O)c1cccc(N=C2NN=C(c3ccccc3)CS2)c1	u	4.7%	u	6.6%	2.5%	u
COc1ccc(-c2ccc(C(c3c(C)[nH][nH]c3=O)c3c(C)[nH][nH]c3=O)o2)c([N+](=O)[O-])c1	u	4.0%	-5.6%	-3.0%	6.6%	u
CN(C)c1ccc(/C=C2\C(=N)N3N=C(CC(=O)N4CCCCC4)SC3=NC2=O)cc1	-8.9%	7.7%	-8.7%	9.8%	100µM*	-20.0%
Cc1c(Cl)sn(-c2ccc(Cl)cc2)c1=O	44.7µM*	-4.6%	-0.2%	-4.3%	0.3%	-2.7%
Cc1ccc(C)c(N2CCN(C(=O)c3ccc4nc(-c5ccco5)c(-c5ccco5)nc4c3)CC2)c1	-19.3%	2.7%	u	-7.4%	7.2%	-23.3%
Cc1ccc(C(=O)NN2C(=O)/C(=C/c3cn(C)c4ccccc34)SC2=S)cc1	6.7%	100µM*	-1.1%	16.8%	3.8%	-24.8%
Oc1ccc(NCc2cccc(OCc3ccc(F)cc3)c2)cc1	u	13.6%	44.7µM*	-29.0%	18.1%	u
COc1ccccc1CNc1ncnc2ccc(-c3cccc(NS(C)(=O)=O)c3)cc12	0.7%	x	x	x	x	x
CC(C)Cc1csc(NC(=O)c2ccc(Cl)cc2)c1C(=O)O	1.1%	-10.7%	17.8µM*	-1.3%	-4.1%	-10.0%
O=C(O)C(c1ccccc1)N1C(=O)/C(=C\c2ccc(-c3ccccc3Cl)o2)SC1=S (stereo unspecified)	50.1µM*	-131.3%	42.0%	90.5%	112µM*	u
CCCCC/C=C\C\C=C/C=C/C=C/[C@@H](SCC(N)C(=O)NCC(=O)O)[C@@H](O)CCCC(=O)O (stereo partly specified)	-1.7%	x	x	x	x	x
CCCCC(=O)Nc1sc(C(=O)N(CC)CC)c(C)c1C(=O)OC	22.4µM*	-9.0%	9.7%	4.3%	-8.4%	-19.5%
Cc1ccc(C(C[N+](=O)[O-])c2c(-c3ccccc3O)[nH][nH]c2=O)cc1 (stereo unspecified)	22.4µM*	-16.6%	-17.4%	11.2µM*	-3.1%	u
CCCN(C(=O)COC(=O)CSc1ccc([N+](=O)[O-])cc1)C1CCS(=O)(=O)C1 (stereo unspecified)	89.1µM*	-14.4%	4.5%	5.4%	-0.3%	-10.2%
CCS(=O)(=O)C1=NSC2=NC(=O)/C(=C\c3ccc(OS(=O)(=O)c4ccccc4)c(OC)c3)C(=N)N21	50.1µM*	-6.2%	-17.0%	u	14.0%	-28.0%
O=C(Nc1ccc(Cl)cc1)C1CCC(CNS(=O)(=O)c2ccc(Br)s2)CC1 (stereo unspecified)	-11.6%	x	x	x	x	-22.8%
O=C(NCc1ccc(OC(F)(F)F)cc1)c1cccc2c1C(=O)c1ccc(N3CCCC3)cc1S2(=O)=O	-12.0%	7.8%	-8.8%	79.4µM*	100µM*	16.7%
Cc1ccc(S(=O)(=O)N2[C@@H](c3ccc(C(C)(C)C)cc3)C(C(=O)O)=CC[C@H]2c2ccc(C(C)C)cc2)cc1	-7.2%	-47.7%	31.6µM*	39.8µM*	-23.4%	u
O=C(N/N=C/c1ccc(N2CCCCC2)o1)c1ccccc1[N+](=O)[O-]	39.8µM*	-3.5%	4.5%	12.8%	3.1%	-13.6%
C[C@H](CCCC(C)(C)O)[C@H]1CC[C@H]2[C@@H]3CC=C4C[C@@H](O)CC[C@]4(C)[C@H]3CC[C@]12C	-3.6%	x	x	x	x	x
C=CCn1c(SCC)nc2sc3c(c2c1=O)CCc1ccccc1-3	-8.6%	15.7%	-2.7%	-8.9%	4.1%	-10.6%
Cc1ccc(CNc2ccc(O)cc2)cc1	20µM*	6.0%	u	u	29.2%	u
COc1ccc(-c2cc(C(F)(F)F)nc(SCC(=O)N3CCCCC3)n2)cc1OC	-20.6%	x	x	x	x	-12.9%
Fc1ccc(C(c2ccc(F)cc2)N2CCN(C/C=C\c3ccccc3)CC2)cc1	9.7%	x	x	x	x	x
CC(C)(C)c1ccc2c(c1)C(=O)c1ccccc1C2=O	-23.5%	-3.1%	5.2%	-7.3%	5.5%	-22.4%
SMILES	VDR inh	EPAC1 ag	EPAC1 antagonist	EPAC2 antag	EPAC2 ag	USP1-UAF1 inh
N#C/C(=C/c1cccn1-c1cccc(C(=O)O)c1)c1ccc(Cl)cc1	u	-9.4%	-12.0%	39.8µM*	-1.9%	-16.1%
O=C(O)CCC/C=C\C[C@@H]1[C@@H](/C=C/[C@H](O)C2Cc3ccccc3C2)[C@@H](F)C[C@@H]1O	-2.7%	x	x	x	x	x
CCOC(=O)c1c(NC(=O)c2cc(CC)on2)sc(C)c1C	79.4µM*	x	x	x	x	u
CC1=C(C)/C(=N\OS(=O)(=O)c2ccc(C)cc2)C=CC1=O	28.2µM*	-0.5%	-14.0%	-3.6%	2.3%	-4.7%
CCCCCSc1nc2c(c(=O)[nH]c(=O)n2C)n1CC	u	-12.8%	12.0%	-2.5%	-2.9%	-18.4%
COc1cccc(COCCN2CCN(S(=O)(=O)c3ccccc3)CCC2=O)c1	-2.9%	x	x	x	x	x
O=C(Cn1nc(Cc2cccnc2)c2ccccc2c1=O)Nc1cccc(C(F)(F)F)c1	-3.2%	x	x	x	x	-19.6%
COC1=C(Br)C(=O)c2ncccc2C1=O	3.55µM*	2.6%	u	8.91µM*	9.3%	0.891µM*
Clc1ccccc1-c1cc(NCc2ccccc2)ncn1	44.7µM*	x	x	x	x	x
Cc1[nH][nH]c(=O)c1C(c1ccc(-c2ccc(C(=O)O)cc2)o1)c1c(C)[nH][nH]c1=O	u	6.9%	8.4%	3.1%	8.1%	u
CCc1ccc(C(=O)Nc2cccc(-c3nc4cc(C(C)C)ccc4o3)c2)cc1	7.9%	x	x	x	x	-23.9%
O=C(O)c1ccccc1-c1ccc(/C=C2\SC(=O)N(c3ccccc3)C2=O)o1	-7.1%	2.6%	2.8%	-22.1%	-4.8%	-15.9%

Source: PubChem BioAssay (National Center for Advancing Translational Sciences (NCATS))
